Shown are actives, neighbours in structure and some others; about 19% of the full set was active somewhere.
TDP1 block – qHTS Assay for Inhibitors of Tyrosyl-DNA Phosphodiesterase (TDP1). Tyrosyl-DNA phosphodiesterase 1 (Homo sapiens), Q9NUW8. recombinant TDP1, AlphaScreen DNA substrate cleavage. Potency, µM (highest dose often 130 µM), without a hit: at the highest dose activity change, negative = inhibition, usual class: inhibitors. actives 0.28% (n = 350,000). AID 485290, 2010; further: potency means the concentration at half of the fitted maximal effect; nearly all actives have a fitted effect of over 40% in size
Target sequence (Q9NUW8 whole entry, looked up): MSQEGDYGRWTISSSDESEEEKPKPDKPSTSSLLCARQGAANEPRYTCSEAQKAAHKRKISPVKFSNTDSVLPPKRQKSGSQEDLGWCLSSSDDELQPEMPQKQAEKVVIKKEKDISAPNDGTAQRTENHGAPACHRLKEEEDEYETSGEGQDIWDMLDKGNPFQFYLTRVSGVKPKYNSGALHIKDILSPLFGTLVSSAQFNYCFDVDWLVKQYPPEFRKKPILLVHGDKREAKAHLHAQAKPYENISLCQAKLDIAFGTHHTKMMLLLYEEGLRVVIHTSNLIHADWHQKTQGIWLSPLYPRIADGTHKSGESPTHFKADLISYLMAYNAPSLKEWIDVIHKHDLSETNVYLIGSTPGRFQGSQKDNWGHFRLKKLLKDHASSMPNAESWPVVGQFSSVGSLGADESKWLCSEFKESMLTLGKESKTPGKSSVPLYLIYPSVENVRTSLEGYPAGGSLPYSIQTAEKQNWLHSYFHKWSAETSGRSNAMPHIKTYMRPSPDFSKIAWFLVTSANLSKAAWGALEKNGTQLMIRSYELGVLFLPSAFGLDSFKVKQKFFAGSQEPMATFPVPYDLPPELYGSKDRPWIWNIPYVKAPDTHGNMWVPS
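AlphaScreen read-out: signal falls as enzyme removes the 3' tyrosine-FITC from a 5'-biotinylated DNA oligo (15 nM, 5 min, RT). Enzyme was E. coli-made recombinant Tdp1 at 1 nM, exposed to compound for 15 min beforehand; beads 10 ug/ml, 10 min.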
Giardia killer – Small Molecules that selectively kill Giardia lamblia: qHTS. activity change, % at 7.66 µM, hits read low. Giardia lamblia trophozoite viability. actives 0.15% (n = 340,000); in the data active means activity change below about -80%; inconclusive means between about -30% and that limit;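 further: parasites exposed to compound for two days anaerobically before the ATP read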
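Giardia lamblia trophozoites (100 cells/well) were incubated with compounds for 48 h at 37 deg C under anaerobic conditions. Viability was read as ATP content by one-step luminescence after 15-30 min at room temperature.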
DT40 TDP1 no CPT – qHTS for Inhibitors of human tyrosyl-DNA phosphodiesterase 1 (TDP1): qHTS in cells in absence of CPT | DT40 Tdp1-/- hTDP1 cells, no CPT, ATP luminescence, 48 h | actives 15% (n = 420,000) | Potency, µM (series often up to 46.2 µM), inactives show top-dose activity change, negative = growth inhibition, most hits filed as inhibitors; further: potency means the concentration at half of the fitted maximal effect; nearly all actives have a fitted effect of over 55% in size
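DT40 Tdp1-/-;hTDP1 cells, no CPT (DMSO vehicle only), 400 cells/well; compounds pin-transferred; ≥48 hr, 37 °C; CellTiter-Glo 30 min RT dark, luminescence read.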
IL-1B inflam inh – qHTS for Inhibitors of Inflammasome Signaling: IL-1-beta AlphaLISA Primary Screen. THP-1 LPS/ATP IL-1B secretion, AlphaLISA, 16 h; hits give low values. activity change, % at 57.5 µM. actives 4.7% (n = 360,000). AID 743279, 2014; in the data active means activity change below about -50%; inconclusive means mostly about -30% to -49%
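Secreted IL-1B measured by AlphaLISA bead assay after 16 h compound exposure of THP-1 cells; compounds (final up to 57.5 uM) added 1 h before LPS (250 ng/mL) and ATP (1.25 mM) stimulation; lower signal means less secretion.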
DT40 TDP1 CPT – qHTS for Inhibitors of human tyrosyl-DNA phosphodiesterase 1 (TDP1): qHTS in cells in presence of CPT. chicken DT40 Tdp1-/-;hTDP1 cells + 20 nM CPT, ATP luminescence, 48 h. Potency, µM (doses to about 46.2 µM), for the others: at the highest dose activity change, negative = growth inhibition, actives largely listed as inhibitors. actives 12% (n = 420,000). AID 686979, 2013; further: potency means the concentration at half of the fitted maximal effect; nearly all actives have a fitted effect of over 55% in size
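Cell growth measured by CellTiter-Glo luminescence after a minimum 48 h, 37 C compound exposure with 20 nM CPT in Tdp1-knockout DT40 cells stably expressing hTDP1, seeded 400/well; qHTS titration format.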
ELG1 DNA repair – qHTS screen for small molecules that inhibit ELG1-dependent DNA repair in human embryonic kidney (HEK293T) cells expressing luciferase-tagged ELG1 | Potency, µM (highest dose often 46.1 µM), inactives show at the highest dose activity change, negative = inhibition, hits mostly inhibitors | actives 2.3% (n = 330,000) | AID 504467, 2011 | HEK293T ELG1-luciferase reporter, luminescence, 16 h; DNA damage induced by 5-fluorouridine; further: potency means the concentration at half of the fitted maximal effect; nearly all actives have a fitted effect of over 55% in size
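5-Fluorouridine DNA damage + compound/DMSO, 2,000 cells/well, 16 h, 37 °C/5% CO2. ONE-Glo, 30 min RT, luminescence. Readout = decrease in reporter signal.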
An asterisk follows results filed as active; u = inconclusive; x = no result given; [ ] = remark or other dose. Unless noted, the call rests on the fitted dose curve; in most records, active means well fitted curve in the direction sought with a large enough effect; inconclusive means small, poorly fitted or top-dose-only effect, or another doubt; inactive means no such curve, though single readings can be large; an effect the other way counts as inactive or inconclusive. On the % scale 0 is the no-effect control and ±100 the full control effect.

SMILES | TDP1 block | Giardia killer | DT40 TDP1 no CPT | IL-1B inflam inh | DT40 TDP1 CPT | ELG1 DNA repair
COc1ccc(S(=O)(=O)Nc2ccc3c(c2)N(C(C)=O)CCC3)cc1 | -7.9% | 1.1 | 16.4µM* | 7.7 | 18.4µM* | 28.8%
CC(C)CCn1c(=O)c2cccnc2n(CC(=O)Nc2ccccc2)c1=O | -2.9% | x | u | x | u | x
Cn1c(NCc2cccnc2)nc2cc(-c3cccc(C(F)(F)F)c3)sc2c1=O | x | x | u | 2.1 | u | x
COC(=O)c1ccccc1NC(=S)N(Cc1ccc2c(c1)OCO2)Cc1cc2cccc(C)c2[nH]c1=O | 2.6% | -2.1 | u | 28.1 | -25.4% | 11.6µM*
CC(=O)Nc1ccc(NC(=O)c2nc(S(=O)(=O)Cc3ccccc3)ncc2Cl)cc1 | -0.5% | -22.9 | 0.461µM* | x | 0.259µM* | u
CCc1cc2c(cc3c(=O)n(CC(=O)NCCc4ccccc4)ncn32)s1 | 5.9% | x | -20.7% | x | -0.6% | x
COC(=O)c1ccc(CN(c2ccc(OC)cc2)S(=O)(=O)c2ccccc2)cc1 | x | -1.9 | 13µM* | -9.7 | u | x
COc1ccc(Cn2ccc3nc(C)c(C(=O)N4CCN(c5cc(C)ccc5C)CC4)cc3c2=O)cc1 | 11.0% | x | 23.1µM* | x | 20.6µM* | x
Cc1cn(C2CC3OCC(NC(=O)C4CCCN4C(=O)OC(C)(C)C)C3O2)c(=O)[nH]c1=O (stereo unspecified) | 3.8% | -11.7 | x | x | x | x
Cn1c2nc(=O)n(-c3ccccc3)c(=O)c-2nc2c1CCCC2 | x | x | u | 11.3 | 20.6µM* | x
Cc1c(C(=O)NCCC2CCCN2C)cnn1-c1nccc(-c2ccccc2F)n1 (stereo unspecified) | x | x | -16.1% | x | -1.8%[9.04 µM] | x
CC(Cc1ccco1)NC(=O)c1cccc(S(=O)(=O)N(C)C)c1 (stereo unspecified) | x | 18.1 | -8.2% | -3.8 | -14.2% | u
Cc1cc(N2CCN(Cc3cn(C)nc3-c3ccccc3F)CC2)cc(C)n1 | -2.6% | 3.2 | 5.8µM* | u | 5.8µM* | 7.5%
COc1ccc(S(=O)(=O)N(C)C)cc1NC(=O)CCNC(=O)c1ccccc1OC | x | 5.9 | -26.4% | 16.6 | -0.3% | -14.1%
Cc1cc2nc(C(C)(C)C)c(Cc3cccc(Cl)c3)n2c(C)c1Br | x | x | -23.9% | 53.4 | -19.6% | x
CC(C)(C)OC(=O)[C@H](Cc1ccccc1)NC(=O)c1[nH]cnc1C(=O)Nc1ccccc1F | x | x | 14.6µM* | u | 18.4µM* | x
O=C(Nc1ccc2c(c1)OCO2)C1CCCCN1S(=O)(=O)c1ccccc1 (stereo unspecified) | 5.0% | -4.0 | u | 1.3 | u | 9.0%
CCCCCCCCCCCCC/C=C/[C@@H](O)C(CO)NC(C)=O (stereo partly specified) | -3.1% | x | x | x | x | x
COc1ccc(/C(N)=N/OC(=O)CSc2ccccc2)cc1 | -13.2% | 20.2 | -14.7% | -60.0* | -2.6% | u
CCOc1ccccc1N1CC(c2nc3ccccc3n2CCOc2ccc(OC)cc2)CC1=O (stereo unspecified) | 5.1% | x | 18.4µM* | x | u | x
O=C(Nc1ccc(C(F)(F)F)cc1)C1CCCCN1S(=O)(=O)c1ccccc1 (stereo unspecified) | -6.7%[56.1 µM] | -9.3 | 29.1µM* | -24.5 | 9.2µM* | -4.5%
Cc1coc2c(C)c3oc(=O)c(CCC(=O)NCCc4ccccc4)c(C)c3cc12 | -2.3% | x | 16.4µM* | x | 13µM* | x
CCOC(=O)c1cccc(NC(=O)c2cc(C)nc3c2c(C)nn3-c2ccc(C)cc2)c1 | 0.0% | x | 20.6µM* | x | u | x
COc1ccc(S(=O)(=O)N2CCCC2CNC(=O)C(=O)NCc2ccccc2)cc1 (stereo unspecified) | x | 1.7 | u | 2.2 | u | u
CN(C)/C=C(\c1cnc(Cl)s1)S(=O)(=O)c1ccccc1 | 5.4% | -20.2 | -16.2% | 0.0 | -1.9% | -4.7%
SMILES | TDP1 block | Giardia killer | DT40 TDP1 no CPT | IL-1B inflam inh | DT40 TDP1 CPT | ELG1 DNA repair
Cc1ccccc1C(=O)Nc1ccnn1C1CCN(Cc2cnn(C(C)C)c2)CC1 | 4.9% | 4.5 | -9.2% | -9.7 | -1.4% | 10.8%
COc1ccc(-c2nnc(CSc3nc4ccccc4c(=O)n3CC(C)C)o2)cc1OC | 2.4% | 16.5 | 16.4µM* | -15.8 | u | u
CC(=O)NCC1CCCN(Cc2cn(-c3ccccc3F)nc2-c2cc(C)sc2C)C1 (stereo unspecified) | 2.6% | 27.1 | -23.2% | -56.4* | u | -9.3%
CCc1ccc(C(=O)NNC(=O)c2c(CC)noc2C)cc1 | x | 24.2 | -18.7% | -20.6 | -5.8% | 4.8%
O=C(NNc1ncnc2sccc12)c1ccc(Cl)cc1 | x | -21.5 | 9.2µM* | 8.3 | 13µM* | u
C/C(=N\N1CCN(c2ccccc2)CC1)c1ccncc1 | 2.4% | -0.7 | 5.4% | -3.1 | 16.8% | 9.3%
O=C(CN1C(=O)c2cccnc2Oc2ccc(Cl)cc21)NC1CCCC1 | 13.5% | u | 14.6µM* | -7.0 | -16.2% | u
O=[N+]([O-])c1cccc(/C=C/c2ccncc2)c1 | 5.2% | 0.6 | -23.8% | u | -20.6% | u
COC(=O)c1c(-c2cccs2)csc1NC(=O)COc1c(C)ccc(C)c1C | -9.9% | x | u | x | u | x
NC1=NC(=O)/C(=C/c2c(OS(=O)(=O)c3ccc(Cl)cc3)ccc3ccccc23)S1 | 0.0% | -16.7 | 2.3% | 13.8 | -2.6% | -1.4%
CN(C1CCCCC1)C(CNS(=O)(=O)c1ccccc1)c1ccccc1 (stereo unspecified) | 5.2% | u | u | -20.7 | u | -0.4%
COc1ccccc1C1(CC(=O)N2CCCCC2)CCOC(C(C)C)C1 (stereo unspecified) | 3.0% | 22.5 | 23.1µM* | 2.6 | 23.1µM* | -7.1%
COc1ccc(/C=N/n2cnn(Cc3ccccc3Cl)c2=S)cc1 | -2.9% | -13.8 | u | -8.9 | 2.6% | u
O=C(CN1CCN(c2ccccc2)CC1)Nc1ccccc1C(F)(F)F | 2.2% | 6.7 | u | -19.6 | u | -11.2%
O=C(O)CSCCOc1ccc(OCCSCC(=O)O)cc1 | -1.3% | -10.1 | 2.6% | 9.0 | -13.9% | -5.2%

From PubChem BioAssay
